Assay results: PubChem BioAssay AID1986 (Sanford-Burnham Center for Chemical Genomics, 2009)
The campaign covered roughly 290,000 compounds. About 890 (0.31%) were called active. The sample holds actives, similar compounds and a random draw of the others, so the mix is not that of the screen. Cut-off read from the data, not from the text of the source: active = inhibition mostly above about 52% (no sharp cut-off); inactive = mostly below about 76%.

Assay: inhibitors of HIV fusion peptide binding, primary screen, biochemical, uHTS, fluorescence dequenching (AID 1986)
Settings: cell-free peptide binding, 30 min, stronger effect = higher value
[1] = measured here: repeat confirmation average inhibition, at 18.6 µM

| Compound | inhibition (at 20 µM) | inhibition [1] [%] |
| --- | --- | --- |
| Cc1nonc1OCCNC(=O)C12CC3CC(CC(C3)C1)C2 | 0.6% (inactive) | – |
| O=C(CCCN1C(=O)/C(=C\c2ccco2)SC1=S)Nc1ccc(O)cc1C(=O)O | 72% (inactive) | 13 |
| O=C(O)Cn1cc(/C=N/NC(=O)c2cc3cc(Br)ccc3o2)c2ccccc21 | 29.5% (inactive) | – |
| Cc1cc(N2CCCC2)ccc1/C=C1/C(=O)N(C)C(=S)N1C | 9.5% (inactive) | – |
| CCCn1nc([N+](=O)[O-])c(C(C#N)c2nc3ccccc3o2)c(Cl)c1=O (stereo unspecified) | 51.5% (active) | – |
| COc1cccc(/C=N\NC(C)=O)c1OC/C=C/c1ccccc1 | 0.3% (inactive) | – |
| COc1ccc(N=Nc2n(C)c3ccccc3[n+]2C)cc1 | 79.3% (active) | – |
| Cc1ccccc1N=Cc1c(O)n(-c2nccs2)c(=O)c2ccccc12 | 2.3% (inactive) | – |
| CCc1ccc(-c2cc3c(=O)n(CC(=O)NCCN4CCCCC4C)nc(C)n3n2)cc1 (stereo unspecified) | -0.3% (inactive) | – |
| COc1ccc2[nH]cc(/C=C/c3cc[n+](C)cc3)c2c1 | 18.3% (inactive) | – |
| COc1cc(/C=C2\C(=N)N3N=C(S(=O)(=O)CC(C)C)SC3=NC2=O)ccc1OC(=O)c1ccco1 | 70.2% (active) | – |
| CCOC(=O)C1=C(O)/C(=C/c2cc(OC)c(OC)c(OC)c2)SC1=Nc1ccc(OC)cc1 | -0.4% (inactive) | – |
| O=c1c2cccc3c(N4CCOCC4)ccc(c32)c2nc3ccccc3n12 | 113% (active) | – |
| COC(=O)C1CCCCN1C(=O)c1cccc(OC2CCN(C(=O)C3CC3)CC2)c1 (stereo unspecified) | 1.5% (inactive) | – |
| O=C(Nc1cccc(-c2cn3ccccc3n2)c1)c1cnccn1 | -0.3% (inactive) | – |
| Cc1c(NC(=O)COC(=O)/C=C/c2ccc(Cl)cc2)c(=O)n(-c2ccccc2)n1C | -0.5% (inactive) | – |
| CC1=Nc2ccccc2/C1=C/c1sc(=S)n(-c2cccc(C(=O)O)c2)c1O | 112% (active) | 134 |
| C=CCOc1ccc(C2/C(=C(\O)c3ccc4c(c3)OCCO4)C(=O)C(=O)N2CCCN2CCOCC2)cc1 (stereo unspecified) | -1.6% (inactive) | – |
| COc1cc(N2CCCC2)c(OC)cc1C=O | -2.7% (inactive) | – |
| O=C(/C=C/c1ccco1)Nc1ccccn1 | 33.3% (inactive) | – |
| Cc1ccc(S(=O)(=O)N2CCC(=O)N(CCOC(=O)Nc3cc(C)cc(C)c3)CC2)cc1 | -2% (inactive) | – |
| Cc1ccc(/C=C2\Oc3c(ccc(O)c3CN3CCN(CCO)CC3)C2=O)cc1 | 35.2% (inactive) | – |
| Cc1ccc(-c2c(C(=O)Nc3ccccc3C)c(C)[nH]c(=S)c2C#N)o1 | 33.1% (inactive) | – |
| O=C(O)c1ccc(Cl)cc1Nc1nc2cc(Cl)ccc2o1 | 67.6% (active) | – |

| Compound | inhibition (at 20 µM) | inhibition [1] [%] |
| --- | --- | --- |
| O=C(CCCN1C(=O)/C(=C\c2ccco2)SC1=S)Nc1ccc2ccccc2c1 | 65.1% (inactive) | 3 |
| CSc1ccc(CNCc2ccc3c(c2)OCO3)cc1 | 3.5% (inactive) | – |
| Cc1ccc(C(C(=O)NC2CCCCC2)N(Cc2ccco2)C(=O)Cn2cnc3ccccc32)cc1 (stereo unspecified) | -1.8% (inactive) | – |
| Cc1nc(SCC(=O)N2c3ccccc3Sc3ccccc32)n[nH]1 | -1.2% (inactive) | – |
| O=C(O)C1Nc2c(C(F)(F)F)ccc(Cl)c2C2C=CCC12 (stereo unspecified) | 37.7% (inactive) | – |
| CN(C)CCCNS(=O)(=O)c1ccc(N2CCC(c3ccc(Cl)cc3)=N2)cc1 | -4.9% (inactive) | – |
| Cc1ccc2c(CN3C(=O)NC(C)(c4ccc5c(c4)OCO5)C3=O)cc(=O)oc2c1 (stereo unspecified) | 3.8% (inactive) | – |
| COCCn1c(SCC(=O)N2CCCc3ccccc32)nnc1-c1ccoc1C | -1.1% (inactive) | – |
| O=C(NC1CC1)C1CCN(C2CCN(C(=O)c3c(F)cccc3Cl)CC2)CC1 | 3.8% (inactive) | – |
| COc1cc2ccccc2nn1 | -0.9% (inactive) | – |
| COc1ccccc1-n1c(C)nc2cc(C(=O)NCC3CCCO3)ccc21 (stereo unspecified) | 0.3% (inactive) | – |
| Cc1ccc(Cn2c(/C=C/c3ccco3)nc3ccccc32)cc1 | 28.5% (inactive) | – |
| CC(=O)N1CC=C2C(C#N)=C(N)C(C#N)(C#N)[C@H](c3ccoc3)[C@H]2C1 | 29% (inactive) | – |
| CCOC(=O)c1sc(N/N=C/c2cc(Br)c(O)c(OC)c2)nc1C | 13.2% (inactive) | – |
| O=C(Nc1nnc(C2CC2)s1)C1COc2ccccc2O1 (stereo unspecified) | -2.5% (inactive) | – |
| Cc1ccc(N=Nc2c(O)[nH]c3ccc(F)cc23)cc1 | 111% (active) | – |
| O=C(Nc1ccc([N+](=O)[O-])cn1)C1CC2CCC1C2 (stereo unspecified) | 1.2% (inactive) | – |
| Cc1ccsc1/C=C/C1=Cc2c(sc(NC(=O)CSc3n[nH]c(N)n3)c2C#N)C(C)(C)C1 | 2.6% (inactive) | – |
| Cc1nnc(NC(=O)C23CC4CC(CC(C4)C2)C3)s1 | 2.2% (inactive) | – |
| O=[N+]([O-])c1ccc(N=Nc2c(O)[nH]c3ccc(F)cc23)cc1 | 6.3% (inactive) | – |
| COc1ccc2c(Cl)c(C(=O)N/N=C3\CCCC(=O)C3)sc2c1 | 77.7% (active) | – |
| Cc1ccc(S(=O)(=O)/N=C2/NC(=O)/C(=C/c3ccc(Br)o3)S2)cc1 | 53.6% (active) | – |
| CCOC(=O)c1c(C)n(C)c2c(C)cc(O)c(OC(=O)CC)c12 | 1.5% (inactive) | – |
| Oc1ccc(Cl)cc1N=Nc1ccccc1 | -2.6% (inactive) | – |
